Reference: PubChem BioAssay (NCATS)
Results filed as inconclusive are left out. Calls of active or inactive are those of the source. Calls follow the shape of the dose curve; as a rule, active = well fitted inhibition curve with a large enough effect; inconclusive = small, poorly fitted or top-dose-only effect; inactive = flat fitted curve, though single readings scatter.

What was measured:
Assay in all cases: qHTS profiling for inhibitors of Plasmodium falciparum proliferation (AID 504749); also: nearly all actives have a fitted effect of over 60% in size
AA1029 = conditions: P. falciparum in erythrocytes, SYBR Green DNA, 72 h; series mostly up to 28.7 µM
Outline: (§1)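 Quantitative HTS: compounds pinned into medium, infected erythrocytes added (0.3% parasitemia, 2.5% hematocrit), 72 h culture at 37 C under 5% CO2. Saponin/Triton lysis with SYBR Green I, overnight RT, then fluorescence read.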

ATS95 = conditions: P. falciparum in erythrocytes, SYBR Green DNA, 72 h; series mostly up to 28.7 µM
Outline: as §1

C2A = conditions: P. falciparum in erythrocytes, SYBR Green DNA, 72 h; series mostly up to 28.7 µM
Outline: as §1

CP215 = conditions: P. falciparum in erythrocytes, SYBR Green DNA, 72 h; series mostly up to 28.7 µM
Outline: as §1

CP217 = conditions: P. falciparum in erythrocytes, SYBR Green DNA, 72 h; series mostly up to 28.7 µM
Outline: as §1

CP250 = conditions: P. falciparum in erythrocytes, SYBR Green DNA, 72 h; series mostly up to 12.8 µM
Outline: as §1

CP252 = conditions: P. falciparum in erythrocytes, SYBR Green DNA, 72 h; series mostly up to 12.8 µM
Outline: as §1

CP266 = conditions: P. falciparum in erythrocytes, SYBR Green DNA, 72 h; series mostly up to 12.8 µM
Outline: as §1

CP269 = conditions: P. falciparum in erythrocytes, SYBR Green DNA, 72 h; series mostly up to 28.7 µM
Outline: as §1

CP315 = conditions: P. falciparum in erythrocytes, SYBR Green DNA, 72 h; series mostly up to 28.7 µM
Outline: as §1

CP325 = conditions: P. falciparum in erythrocytes, SYBR Green DNA, 72 h; series mostly up to 28.7 µM
Outline: as §1

CP329 = conditions: P. falciparum in erythrocytes, SYBR Green DNA, 72 h; series mostly up to 28.7 µM
Outline: as §1

DIV14 = conditions: P. falciparum in erythrocytes, SYBR Green DNA, 72 h; series mostly up to 28.7 µM
Outline: as §1

DIV17 = conditions: P. falciparum in erythrocytes, SYBR Green DNA, 72 h; series mostly up to 28.7 µM
Outline: as §1

N140 = conditions: P. falciparum in erythrocytes, SYBR Green DNA, 72 h; series mostly up to 28.7 µM
Outline: as §1

P93_24 = conditions: P. falciparum in erythrocytes, SYBR Green DNA, 72 h; series mostly up to 28.7 µM
Outline: as §1

PAD = conditions: P. falciparum in erythrocytes, SYBR Green DNA, 72 h; series mostly up to 28.7 µM
Outline: as §1

PC26 = conditions: P. falciparum in erythrocytes, SYBR Green DNA, 72 h; series mostly up to 28.7 µM
Outline: as §1

SC27B = conditions: P. falciparum in erythrocytes, SYBR Green DNA, 72 h; series mostly up to 28.7 µM
Outline: as §1

TAB165 = conditions: P. falciparum in erythrocytes, SYBR Green DNA, 72 h; series mostly up to 28.7 µM
Outline: as §1

Measured: Potency

CC(C)(O)C1C2OC(=O)C1[C@]1(O)C[C@H]3O[C@]34C(=O)O[C@H]2[C@]14C (stereo not given in full) (tested in a mixture with another compound)
inactive: all assays above

Oc1ccc2c3c1O[C@H]1[C@@H](O)CC[C@@]4(O)C(C2)N(CC2CCC2)CCC314 (stereo not given in full)
inactive: all assays above

CCCC[N+]1(C)C2CC(OC(=O)C(CO)c3ccccc3)CC1C1OC12 (stereo not given)
inactive: all assays above
